Here are results for 14 compounds from PubChem BioAssay.

For orientation: inhibition means the change of the read-out against control, counted positive when it falls.

The structures appear in SMILES notation. Active and inactive are the calls of the source.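 Rule for the calls, unless noted: active = inhibition at or above 50% at 10 µM; inactive = inhibition below 50%.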

A short description of assay [1]: inhibitors of TNFa-induced NFkB p65 translocation, primary screen, imaging, HUVEC, MLSMR starter and 10KST1 sets (AID 438;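 active = inhibition above 20% together with a positive visual image hit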;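 note: compound added about 3h40 before a 20 min TNFalpha stimulation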;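 for inhibition: signal is the nuclear over cytoplasmic p65 intensity ratio per well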). The following applies: HUVEC TNFa-induced p65 nuclear translocation; cell count: measured here: nuclei count (cytotoxicity indicator), at 2.08 µM; inhibition: at 2 µM, stronger effect = higher value, 0% TNFa-plus-vehicle, 100% no-TNFa wells.
A short description of assay [2]: inhibitors of mutant huntingtin aggregation, primary screen, imaging, exon1htt(103Q)mCFP cells, high-content imaging (AID 483;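 active = visual image review flags a hit and inhibition of aggregation exceeds 20%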;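 note: compound exposure lasted 3 days before fixation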;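 for nuclei count: percent of the per-plate median nuclei count of sample wells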). Conditions: exon1htt(103Q)mCFP cell line, aggregate imaging, at 2 µM; inhibition of aggregation: stronger effect = higher value; nuclei count: measured here: cell count, toxicity.
The nature of assay [3]: inhibitors of E-selectin induction by TNFa, primary screen, imaging, HUVEC, immunofluorescence, MLSMR starter and 10KST1 sets (AID 487;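 active = visually confirmed hit in the image check and inhibition above 20%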;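 for inhibition: signal is fraction of cell area covered by stained E-selectin grains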;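 for nuclei count: 100% = median nuclei count of all wells on the same plate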). Conditions: HUVEC TNFalpha-induced E-selectin immunofluorescence imaging, at 2 µM; inhibition: stronger effect = higher value; nuclei count: measured here: cell number, toxicity.
The target in assay [4] is Voltage-gated potassium channel subunit beta-2 (Rattus norvegicus) (UniProt P62483). The experiment in a line: KvBeta enzyme negative modulators, primary screen, biochemical, NADPH fluorescence (AID 622;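 active = fluorescence slope higher than the sample average by over 3 SD, cut at about -0.22 in these data, passing the limit was not always enough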;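 note: slope of raw intensity against log time taken from 70 to 1610 s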). The following applies: recombinant KvBeta, 4-cyanobenzaldehyde reduction, at 10 µM, stronger effect = higher value.
Sequence of Voltage-gated potassium channel subunit beta-2 (Rattus norvegicus) (P62483 whole entry, looked up): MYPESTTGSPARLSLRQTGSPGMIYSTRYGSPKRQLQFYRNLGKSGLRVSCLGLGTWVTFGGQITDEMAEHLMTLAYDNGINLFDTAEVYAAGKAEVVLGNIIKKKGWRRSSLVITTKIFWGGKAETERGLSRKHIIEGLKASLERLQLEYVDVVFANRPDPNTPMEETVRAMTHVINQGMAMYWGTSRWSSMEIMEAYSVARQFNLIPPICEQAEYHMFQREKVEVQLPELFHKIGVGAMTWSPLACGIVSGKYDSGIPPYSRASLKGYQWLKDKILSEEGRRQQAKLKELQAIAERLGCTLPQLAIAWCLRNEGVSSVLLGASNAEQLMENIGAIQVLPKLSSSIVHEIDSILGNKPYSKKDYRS
Assay [5] has the same target. The assay is described as follows: KvBeta positive modulators, primary screen, biochemical, NADPH fluorescence (AID 623;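 active = NADPH fluorescence slope more negative than the mean of all samples by about 3 SD, 99.7% confidence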;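 note: fluorescence intensity change per second fitted from 20 to 320 s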). Conditions: Recombinant KvBeta, NADPH fluorescence decrease slope, 10 min; at 10 µM; stronger effect = lower value.
Assay [6] concerns the target Alpha-2C adrenergic receptor (Homo sapiens) (UniProt P18825). The experiment in a line: modulators of alpha2C/GIRK thallium flux, primary screen, cell-based, HEK293 alpha2C/GIRK1/2 (AID 624;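 active = fluorescence slope after compound addition differing from the mean of all screened samples at 99.7% confidence, in either direction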;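 note: slope of fluorescence ratio to pre-addition baseline per second over 15 to 24 s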). Conditions: thallium flux BTC fluorescence, at 10 µM, actives lie on both sides.
Assay [7] can be described thus: inhibitors of Sendai virus-induced IRF3 signaling, primary screen, TLR/RLR signaling modifier project, cell-based, Sendai virus stimulus, luciferase, 10K MLSCN set (AID 602276).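 Note: firefly luciferase from ISG56 promoter only with Renilla not read in this screen; 0% = Sendai virus plus DMSO and 100% = medium plus DMSO without virus.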 The following applies: HEK293 RL24 IRF3 luciferase reporter, at 10 µM, stronger effect = higher value.
Assay [8] is described as follows: inhibitors of poly I:C-induced TLR3 signaling, primary screen, cell-based, poly I:C stimulus, luciferase, 10K MLSCN set (AID 602277;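 active = inhibition of the reporter signal at or above 50%; inactive = inhibition below 50%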). Conditions: HEK293-TLR3 RL24 IRF3 luciferase reporter, at 10 µM, stronger effect = higher value.

Sequence of Alpha-2C adrenergic receptor (Homo sapiens) (P18825 whole entry, looked up): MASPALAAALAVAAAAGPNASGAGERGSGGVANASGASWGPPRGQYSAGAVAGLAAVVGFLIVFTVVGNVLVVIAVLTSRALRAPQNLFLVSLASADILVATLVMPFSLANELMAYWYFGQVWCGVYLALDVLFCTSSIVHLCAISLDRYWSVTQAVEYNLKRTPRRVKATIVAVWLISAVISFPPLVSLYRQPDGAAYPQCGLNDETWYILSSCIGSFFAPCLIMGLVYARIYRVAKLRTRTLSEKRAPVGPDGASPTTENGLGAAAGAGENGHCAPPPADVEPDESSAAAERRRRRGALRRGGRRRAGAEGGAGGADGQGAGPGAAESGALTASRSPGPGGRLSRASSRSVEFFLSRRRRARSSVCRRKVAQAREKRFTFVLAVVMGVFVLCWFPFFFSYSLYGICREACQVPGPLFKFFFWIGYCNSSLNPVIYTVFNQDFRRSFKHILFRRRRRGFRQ

`CCCSc1nnc2nc3c(nn12)c1ccccc1n3C`: in assay [1], the cell count amounted to 572. The inhibition is 4.4% (inactive) in assay [1], 5.3% (inactive) in assay [3], 5.91% (inactive) in assay [7] and 27.8% (inactive) in assay [8]. Further, the inhibition of aggregation in assay [2] is -6.3% (inactive). The nuclei count in assay [2] is 109%; in assay [3] it was 107%. In addition, the fluorescence slope in assay [4] is -0.519 (inactive). In assay [5], the NADPH fluorescence slope is -6.9e-05 (inactive). In assay [6], the slope is 0.0026 (inactive).

Turning to `Cc1ccc(C)c2[nH]c(=O)c(CCNC(=O)c3ccc(S(=O)(=O)N(C)C)cc3)cc12`, the cell count in assay [1] amounted to 596. Moreover, the inhibition in assay [1] is 4.3% (inactive); in assay [3], -14% (inactive); in assay [7], 3.79% (inactive); in assay [8], 22.8% (inactive). Besides, in assay [2], the inhibition of aggregation was 15% (inactive). Also, the values for the nuclei count in assay [2] and in assay [3] were 125% and 116%, respectively. Also, the fluorescence slope in assay [4] is -0.557 (inactive). The NADPH fluorescence slope in assay [5] was -4e-05 (inactive). Besides, the slope in assay [6] was 0.00528 (inactive).

For `CC(=O)Nc1ccccc1OCc1nnc(-c2cccs2)o1`, in assay [1], the cell count came to 392. Besides, the inhibition in assay [1] is 4.8% (inactive); in assay [3], -266% (inactive); in assay [7], -27% (inactive); in assay [8], -28.6% (inactive). In assay [2], the inhibition of aggregation is -8.8% (inactive). In addition, the nuclei count came to 92.5% in assay [2] and 104% in assay [3]. For the same compound, in assay [4], the fluorescence slope was -0.612 (inactive). Besides, the NADPH fluorescence slope in assay [5] is 2e-06 (inactive). In assay [6], the slope is 0.00944 (inactive).

Take `Fc1ccc(-c2nnc3ccc(N4CCCC4)nn23)cc1`: the cell count in assay [1] is 662. The inhibition is 0.5% (inactive) in assay [1], -61.6% (inactive) in assay [3], 3.21% (inactive) in assay [7] and -61.2% (inactive) in assay [8]. Also, the inhibition of aggregation in assay [2] was -1% (inactive). Moreover, the results for the nuclei count in assay [2] and in assay [3] were 97.7% and 120%, respectively. Moreover, the fluorescence slope in assay [4] is -0.56 (inactive). In addition, in assay [5], the NADPH fluorescence slope was 2e-05 (inactive). The slope in assay [6] was 0.00653 (inactive).

For the compound `Cc1ccc(C)c(N2CCN(CCCNC(=O)Cn3cc4c(n3)CCCCC4)CC2)c1`, the cell count in assay [1] amounted to 771. In addition, the inhibition in assay [1] was -4.3% (inactive); in assay [3], -60.6% (inactive); in assay [7], 7.36% (inactive); in assay [8], 19% (inactive). Further, the inhibition of aggregation in assay [2] is -55.1% (inactive). Moreover, the nuclei count in assay [2] is 114%; in assay [3] it was 110%. In assay [4], the fluorescence slope is -0.619 (inactive). In addition, in assay [5], the NADPH fluorescence slope was -3.7e-05 (inactive). Further, the slope in assay [6] was 0.00461 (inactive).

For `CCOC(=O)c1c(NC(=O)OC)sc2c1CCC2`, the cell count in assay [1] is 496. Also, the inhibition was -0.5% (inactive) in assay [1], -35.7% (inactive) in assay [3], 7.95% (inactive) in assay [7] and 15.6% (inactive) in assay [8]. In addition, the inhibition of aggregation in assay [2] was 9.3% (inactive). Besides, the nuclei count in assay [2] came out at 82.8%; in assay [3], 125%. For the same compound, the fluorescence slope in assay [4] is -0.535 (inactive). Moreover, the NADPH fluorescence slope in assay [5] is -1.5e-05 (inactive). Moreover, in assay [6], the slope was 0.00667 (inactive).

Regarding `COc1cc(NC(=O)c2nccnc2C(=O)O)cc(OC)c1`, the cell count in assay [1] was 856. Moreover, the inhibition in assay [1] was 1.2% (inactive); in assay [3] it was -30.5% (inactive); in assay [7], -3.73% (inactive); in assay [8] it was 6.75% (inactive). In addition, the inhibition of aggregation in assay [2] was -12.8% (inactive). The nuclei count stood at 81.8% in assay [2] and 117% in assay [3]. The fluorescence slope in assay [4] is -0.554 (inactive). In addition, the NADPH fluorescence slope in assay [5] was -2e-05 (inactive). For the same compound, the slope in assay [6] is 0.00607 (inactive).

In the case of `O=C(CCCN1C(=O)c2ccccc2C1=O)NCc1cccnc1`, the cell count in assay [1] was found to be 709. The inhibition in assay [1] was -7.1% (inactive); in assay [3], -120% (inactive); in assay [7] it was 8.03% (inactive); in assay [8], 8.47% (inactive). The inhibition of aggregation in assay [2] was -4.8% (inactive). The nuclei count in assay [2] came to 102%; in assay [3], 134%. In addition, in assay [4], the fluorescence slope is -0.42 (inactive). Further, in assay [5], the NADPH fluorescence slope was -2.4e-06 (inactive). Moreover, the slope in assay [6] was 0.00753 (inactive).

Consider `Cc1ccc(S(=O)(=O)C2(C(=O)N3CCCCCC3)CC2)cc1`, for which, in assay [1], the cell count is 439. Also, the inhibition in assay [1] was -0.7% (inactive); in assay [3] it was -46.5% (inactive); in assay [7], 8.56% (inactive); in assay [8], 1.57% (inactive). For the same compound, the inhibition of aggregation in assay [2] was -0.7% (inactive). The nuclei count came to 102% in assay [2] and 122% in assay [3]. For the same compound, the fluorescence slope in assay [4] is -0.611 (inactive). The NADPH fluorescence slope in assay [5] is 4.7e-05 (inactive). Further, the slope in assay [6] was 0.00663 (inactive).

For the compound `O=C(OCC(=O)c1cccs1)C1=COCCO1`, in assay [1], the cell count was 656. The inhibition in assay [1] was -7.6% (inactive); in assay [3], 5.3% (inactive); in assay [7], -24.9% (inactive); in assay [8], -83.1% (inactive). Moreover, the inhibition of aggregation in assay [2] is -9.8% (inactive). For the same compound, the nuclei count in assay [2] was found to be 105%; in assay [3] it was 119%. The fluorescence slope in assay [4] is -0.345 (inactive). Further, the NADPH fluorescence slope in assay [5] is -2.7e-05 (inactive). Moreover, the slope in assay [6] is 0.00586 (inactive).

For the compound `CN1CCc2c(sc3c2C(=O)NC(c2cccc(OC(=O)c4cccs4)c2)N3)C1` (centres undefined), the cell count in assay [1] was determined as 497. Besides, the inhibition in assay [1] is -2.5% (inactive); in assay [3], -21.9% (inactive); in assay [7], -5.69% (inactive); in assay [8], 10.3% (inactive). Besides, the inhibition of aggregation in assay [2] was -4.1% (inactive). Besides, the nuclei count in assay [2] is 101%; in assay [3] it was 108%. For the same compound, the fluorescence slope in assay [4] is -0.422 (inactive). For the same compound, the NADPH fluorescence slope in assay [5] is -4.2e-05 (inactive). Further, the slope in assay [6] was 0.00392 (inactive).

`CCN1CCN(C(=O)c2cn(CC)c3ccc(S(=O)(=O)N(C)C)cc3c2=O)CC1`: in assay [1], the cell count amounted to 639. The inhibition was 1.3% (inactive) in assay [1], -30% (inactive) in assay [3], 7.55% (inactive) in assay [7] and 20.6% (inactive) in assay [8]. Also, the inhibition of aggregation in assay [2] was 12.4% (inactive). In addition, the nuclei count was 100% in assay [2] and 107% in assay [3]. Moreover, in assay [4], the fluorescence slope was -0.59 (inactive). In addition, the NADPH fluorescence slope in assay [5] was -3.2e-05 (inactive). The slope in assay [6] was 0.00681 (inactive).

Regarding `COc1ccc(-c2c(=O)n(OCc3ccccn3)c3ccccc3[n+]2[O-])cc1OC`, in assay [1], the cell count amounted to 398. For the same compound, the inhibition is 3.3% (inactive) in assay [1], -22.9% (inactive) in assay [3], -2.61% (inactive) in assay [7] and -16.8% (inactive) in assay [8]. In addition, the inhibition of aggregation in assay [2] was -10.4% (inactive). Also, the nuclei count in assay [2] stood at 104%; in assay [3], 110%. For the same compound, in assay [4], the fluorescence slope was -0.385 (inactive). Also, the NADPH fluorescence slope in assay [5] is -3.7e-09 (inactive). Further, the slope in assay [6] is 0.00593 (inactive).

On to `O=S(=O)(c1cccc(S(=O)(=O)N2CCC(N3CCCCC3)CC2)c1)N1CCOCC1`, for which the cell count in assay [1] was found to be 725. The inhibition in assay [1] was -4.8% (inactive); in assay [3], -3.7% (inactive); in assay [7], 7.24% (inactive); in assay [8], 28.4% (inactive). In assay [2], the inhibition of aggregation is -6.3% (inactive). The nuclei count was 123% in assay [2] and 106% in assay [3]. Also, the fluorescence slope in assay [4] was -0.469 (inactive). Further, the NADPH fluorescence slope in assay [5] was -1.3e-06 (inactive). In assay [6], the slope is 0.00684 (inactive).
